The source of these data is PMC7862700, “An all-to-all approach to the identification of sequence-specific readers for epigenetic DNA modifications on cytosine”.

Assay in all cases: DAPPL (digital affinity profiling via proximity ligation, sequencing); 10 mM Tris-HCl pH 7.5, 50 mM NaCl, 1 mM DTT, 4% glycerol, room temperature, 30 min; GST-TFs on glutathione beads, 16-mer random dsDNA library, 0.1% formaldehyde crosslink after washing; high values mean tight binding
The target of one assay is T1, FEV (Homo sapiens, UniProt Q99581 1-238).
T1 sequence: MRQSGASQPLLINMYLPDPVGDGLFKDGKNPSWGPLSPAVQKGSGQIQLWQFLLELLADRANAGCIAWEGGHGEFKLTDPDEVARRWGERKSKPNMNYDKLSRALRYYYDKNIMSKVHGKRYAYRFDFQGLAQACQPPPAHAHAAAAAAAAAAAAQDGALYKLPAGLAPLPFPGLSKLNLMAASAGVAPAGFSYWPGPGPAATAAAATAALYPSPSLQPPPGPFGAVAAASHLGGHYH
Particulars: protein: recombinant; tags: N-terminal GST; dsDNA, one strand shown. Summed up:
(§1)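 Binding signal is given per hexamer as its read frequency for a factor divided by its frequency in the tag-only sample. GST-fused human transcription factors were expressed in yeast, captured on glutathione beads, barcoded with DNA and pooled with that sample, then incubated with 200 nmole of a 16-mer random double-stranded DNA library in Tris/NaCl/DTT/glycerol buffer for 30 min at room temperature. The pools were then washed, crosslinked, proximity-ligated, amplified by PCR and sequenced on an Illumina NextSeq500.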

Another assay concerns the target ETV5 (Homo sapiens, UniProt P41161 1-510). The note with it: protein: recombinant; tags: N-terminal GST; dsDNA, one strand shown. The method in brief: as §1
In the next assay the target is HSF1 (Homo sapiens, UniProt Q00613 1-529). Particulars: protein: recombinant; tags: N-terminal GST; chain copies: 3; dsDNA, one strand shown. The method in brief: as §1
A further assay concerns the target T2, SPIC (Homo sapiens, UniProt Q8N5J4 1-248).
T2 sequence: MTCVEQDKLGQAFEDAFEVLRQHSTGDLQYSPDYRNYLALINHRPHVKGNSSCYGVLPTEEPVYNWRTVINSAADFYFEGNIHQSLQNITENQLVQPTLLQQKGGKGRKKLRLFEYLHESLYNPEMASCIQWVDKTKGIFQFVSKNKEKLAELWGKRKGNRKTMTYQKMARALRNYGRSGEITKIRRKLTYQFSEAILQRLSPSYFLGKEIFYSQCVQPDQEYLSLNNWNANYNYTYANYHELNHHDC
The note with it: protein: recombinant; tags: N-terminal GST; dsDNA, one strand shown. Summed up: as §1

In a further assay the target is ELF4 (Homo sapiens, UniProt Q99607 1-663). The note with it: protein: recombinant; tags: N-terminal GST; dsDNA, one strand shown. The method in brief: as §1
A further assay concerns the target T3, ELK4 (Homo sapiens, UniProt P28324-2 1-405).
T3 sequence: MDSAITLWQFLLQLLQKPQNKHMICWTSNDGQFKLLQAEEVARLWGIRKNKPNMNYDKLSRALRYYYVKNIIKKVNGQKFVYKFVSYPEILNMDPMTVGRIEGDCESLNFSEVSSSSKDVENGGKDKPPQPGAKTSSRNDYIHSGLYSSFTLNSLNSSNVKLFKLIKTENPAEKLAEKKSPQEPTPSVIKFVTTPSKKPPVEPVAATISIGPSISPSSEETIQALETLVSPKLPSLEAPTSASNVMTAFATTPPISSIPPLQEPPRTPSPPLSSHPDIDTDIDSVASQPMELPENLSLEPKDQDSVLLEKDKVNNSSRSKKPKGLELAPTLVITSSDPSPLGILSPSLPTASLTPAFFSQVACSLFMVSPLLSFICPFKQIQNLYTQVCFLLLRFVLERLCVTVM
Particulars: protein: recombinant; tags: N-terminal GST; dsDNA, one strand shown. Summed up:
as §1

For another assay, the target named is T4, ETV2 (Homo sapiens, UniProt O00321 1-342).
T4 sequence: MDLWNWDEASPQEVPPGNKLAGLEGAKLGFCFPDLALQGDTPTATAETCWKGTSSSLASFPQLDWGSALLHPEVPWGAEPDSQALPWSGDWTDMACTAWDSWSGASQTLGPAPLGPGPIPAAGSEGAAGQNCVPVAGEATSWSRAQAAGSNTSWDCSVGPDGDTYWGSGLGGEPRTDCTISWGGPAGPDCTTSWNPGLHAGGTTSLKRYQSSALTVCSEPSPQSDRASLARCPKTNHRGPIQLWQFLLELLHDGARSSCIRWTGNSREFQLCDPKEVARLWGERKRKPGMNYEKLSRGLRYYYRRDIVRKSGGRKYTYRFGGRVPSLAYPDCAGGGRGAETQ
Particulars: protein: recombinant; tags: N-terminal GST; dsDNA, one strand shown. The method in brief:
as §1

The target in the next assay is T5, ELF3 (Homo sapiens, UniProt P78545 1-371).
T5 sequence: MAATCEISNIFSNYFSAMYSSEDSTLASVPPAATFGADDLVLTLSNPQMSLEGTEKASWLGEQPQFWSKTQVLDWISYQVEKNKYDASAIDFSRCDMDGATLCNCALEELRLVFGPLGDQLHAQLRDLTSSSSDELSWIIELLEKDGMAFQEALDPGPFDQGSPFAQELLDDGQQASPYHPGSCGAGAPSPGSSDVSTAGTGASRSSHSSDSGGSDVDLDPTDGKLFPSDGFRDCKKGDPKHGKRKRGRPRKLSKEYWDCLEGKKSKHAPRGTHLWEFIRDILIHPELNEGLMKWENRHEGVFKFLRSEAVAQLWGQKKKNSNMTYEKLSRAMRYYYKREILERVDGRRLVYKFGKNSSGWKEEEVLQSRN
The note with it: protein: recombinant; tags: N-terminal GST; dsDNA, one strand shown. The method in brief:
as §1

The target of another assay is CRX (Homo sapiens, UniProt O43186 1-299). The note with it: protein: recombinant; tags: N-terminal GST; dsDNA, one strand shown. Summed up: as §1
Another assay concerns the target ETV1 (Homo sapiens, UniProt P50549 1-477). Particulars: protein: recombinant; tags: N-terminal GST; dsDNA, one strand shown. Summed up: as §1
Another assay addresses T6, ERF (Homo sapiens, UniProt P50548 1-548).
T6 sequence: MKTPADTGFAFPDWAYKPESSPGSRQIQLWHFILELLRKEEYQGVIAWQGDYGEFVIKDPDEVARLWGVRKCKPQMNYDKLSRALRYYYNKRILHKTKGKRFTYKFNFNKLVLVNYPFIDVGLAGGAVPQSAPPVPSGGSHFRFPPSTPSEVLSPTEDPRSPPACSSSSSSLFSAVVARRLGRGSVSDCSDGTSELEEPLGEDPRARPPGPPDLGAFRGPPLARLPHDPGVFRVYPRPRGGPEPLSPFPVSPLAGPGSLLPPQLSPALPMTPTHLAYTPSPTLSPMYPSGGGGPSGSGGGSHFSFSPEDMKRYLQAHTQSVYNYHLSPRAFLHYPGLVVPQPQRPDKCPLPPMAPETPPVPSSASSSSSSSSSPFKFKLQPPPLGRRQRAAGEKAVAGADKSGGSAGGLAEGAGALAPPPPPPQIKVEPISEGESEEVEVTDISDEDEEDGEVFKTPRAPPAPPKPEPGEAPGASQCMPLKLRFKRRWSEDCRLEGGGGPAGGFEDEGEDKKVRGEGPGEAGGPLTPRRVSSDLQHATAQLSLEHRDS
Particulars: protein: recombinant; tags: N-terminal GST; dsDNA, one strand shown. The method in brief: as §1

In the next assay the target is T7, ETV3L (Homo sapiens, UniProt Q6ZN32 1-361).
T7 sequence: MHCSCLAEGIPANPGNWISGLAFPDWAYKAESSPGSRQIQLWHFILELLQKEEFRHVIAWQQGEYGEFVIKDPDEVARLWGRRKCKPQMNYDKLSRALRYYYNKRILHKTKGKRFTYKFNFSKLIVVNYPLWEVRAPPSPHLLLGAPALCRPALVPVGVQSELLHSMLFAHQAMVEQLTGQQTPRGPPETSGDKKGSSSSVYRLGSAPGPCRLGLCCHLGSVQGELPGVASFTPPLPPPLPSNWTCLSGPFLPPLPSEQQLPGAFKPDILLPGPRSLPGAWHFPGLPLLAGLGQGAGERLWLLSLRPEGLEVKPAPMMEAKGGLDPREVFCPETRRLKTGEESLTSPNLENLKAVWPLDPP
The note with it: protein: recombinant; tags: N-terminal GST; dsDNA, one strand shown. Summed up:
as §1

In a further assay the target is T8, ETS2 (Homo sapiens, UniProt P15036 1-469).
T8 sequence: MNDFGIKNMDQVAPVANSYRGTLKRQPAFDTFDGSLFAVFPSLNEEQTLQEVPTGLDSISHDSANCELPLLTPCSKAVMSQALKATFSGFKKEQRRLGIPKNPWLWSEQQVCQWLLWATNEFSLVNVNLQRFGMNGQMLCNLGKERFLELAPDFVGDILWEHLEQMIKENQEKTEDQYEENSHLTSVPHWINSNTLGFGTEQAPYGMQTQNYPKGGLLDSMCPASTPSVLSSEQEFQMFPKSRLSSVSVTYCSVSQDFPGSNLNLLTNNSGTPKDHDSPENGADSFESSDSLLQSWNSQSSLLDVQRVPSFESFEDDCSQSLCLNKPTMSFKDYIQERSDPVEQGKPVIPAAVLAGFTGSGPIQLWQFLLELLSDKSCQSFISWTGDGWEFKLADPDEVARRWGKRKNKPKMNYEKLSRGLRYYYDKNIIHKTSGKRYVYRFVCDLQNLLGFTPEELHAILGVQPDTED
The note with it: protein: recombinant; tags: N-terminal GST; dsDNA, one strand shown. Summed up:
as §1

For the next assay, the target named is T9, SPDEF (Homo sapiens, UniProt O95238 1-335).
T9 sequence: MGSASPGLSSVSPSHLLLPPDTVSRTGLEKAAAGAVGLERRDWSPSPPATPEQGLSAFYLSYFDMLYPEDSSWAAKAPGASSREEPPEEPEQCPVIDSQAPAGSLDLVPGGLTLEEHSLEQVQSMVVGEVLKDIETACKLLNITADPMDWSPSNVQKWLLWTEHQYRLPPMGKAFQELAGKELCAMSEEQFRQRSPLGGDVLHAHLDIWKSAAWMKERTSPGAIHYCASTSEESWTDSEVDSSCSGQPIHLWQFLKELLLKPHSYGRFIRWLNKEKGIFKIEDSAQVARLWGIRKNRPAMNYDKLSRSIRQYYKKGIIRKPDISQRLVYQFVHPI
The note with it: protein: recombinant; tags: N-terminal GST; dsDNA, one strand shown. The method in brief: as §1

Another assay deals with T10, ETV7 (Homo sapiens, UniProt Q9Y603 1-341).
T10 sequence: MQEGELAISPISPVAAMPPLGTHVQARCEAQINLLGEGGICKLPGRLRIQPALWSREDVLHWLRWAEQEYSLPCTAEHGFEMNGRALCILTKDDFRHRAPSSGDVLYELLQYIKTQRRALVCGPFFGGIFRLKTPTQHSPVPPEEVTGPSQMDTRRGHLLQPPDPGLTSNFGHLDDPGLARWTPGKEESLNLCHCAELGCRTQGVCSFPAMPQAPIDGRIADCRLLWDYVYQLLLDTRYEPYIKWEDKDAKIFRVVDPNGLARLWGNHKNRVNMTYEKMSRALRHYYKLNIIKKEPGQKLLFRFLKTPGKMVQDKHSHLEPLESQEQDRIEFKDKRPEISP
Particulars: protein: recombinant; tags: N-terminal GST; dsDNA, one strand shown. The method in brief:
as §1

For another assay, the target named is T11, ELF5 (Homo sapiens, UniProt Q9UKW6-2 1-255).
T11 sequence: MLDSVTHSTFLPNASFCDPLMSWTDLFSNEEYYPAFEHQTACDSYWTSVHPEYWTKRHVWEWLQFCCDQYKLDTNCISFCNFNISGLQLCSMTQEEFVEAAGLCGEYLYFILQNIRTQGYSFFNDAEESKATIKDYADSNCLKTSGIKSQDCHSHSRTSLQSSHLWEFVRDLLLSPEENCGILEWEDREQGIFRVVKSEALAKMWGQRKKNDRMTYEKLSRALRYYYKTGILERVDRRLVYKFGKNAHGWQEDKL
Particulars: protein: recombinant; tags: N-terminal GST; dsDNA, one strand shown. Summed up: as §1

For the next assay, the target named is T12, ETV3 (Homo sapiens, UniProt P41162-2 1-143).
T12 sequence: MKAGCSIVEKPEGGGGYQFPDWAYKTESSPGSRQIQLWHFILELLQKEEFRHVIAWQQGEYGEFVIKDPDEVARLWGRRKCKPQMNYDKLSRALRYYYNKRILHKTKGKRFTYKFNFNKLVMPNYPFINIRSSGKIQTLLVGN
The note with it: protein: recombinant; tags: N-terminal GST; dsDNA, one strand shown. Summed up:
as §1

In a further assay the target is ETV6 (Homo sapiens, UniProt P41212 1-452). The note with it: protein: recombinant; tags: N-terminal GST; dsDNA, one strand shown. Summed up: as §1
Chain of ETV6 (P41212 whole entry): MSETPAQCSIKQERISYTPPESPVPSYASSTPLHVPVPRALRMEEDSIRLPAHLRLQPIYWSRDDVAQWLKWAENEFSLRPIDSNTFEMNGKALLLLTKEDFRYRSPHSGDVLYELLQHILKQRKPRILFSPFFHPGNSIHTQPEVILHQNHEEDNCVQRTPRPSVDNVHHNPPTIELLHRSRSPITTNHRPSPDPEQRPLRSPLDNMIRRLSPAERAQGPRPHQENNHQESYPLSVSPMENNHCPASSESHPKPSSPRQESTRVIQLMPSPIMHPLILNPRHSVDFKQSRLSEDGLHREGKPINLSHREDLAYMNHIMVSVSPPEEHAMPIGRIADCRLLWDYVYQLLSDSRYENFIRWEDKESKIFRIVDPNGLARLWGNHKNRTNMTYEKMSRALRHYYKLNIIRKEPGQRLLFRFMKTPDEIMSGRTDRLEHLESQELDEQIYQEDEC

Chain of HSF1 (Q00613 whole entry): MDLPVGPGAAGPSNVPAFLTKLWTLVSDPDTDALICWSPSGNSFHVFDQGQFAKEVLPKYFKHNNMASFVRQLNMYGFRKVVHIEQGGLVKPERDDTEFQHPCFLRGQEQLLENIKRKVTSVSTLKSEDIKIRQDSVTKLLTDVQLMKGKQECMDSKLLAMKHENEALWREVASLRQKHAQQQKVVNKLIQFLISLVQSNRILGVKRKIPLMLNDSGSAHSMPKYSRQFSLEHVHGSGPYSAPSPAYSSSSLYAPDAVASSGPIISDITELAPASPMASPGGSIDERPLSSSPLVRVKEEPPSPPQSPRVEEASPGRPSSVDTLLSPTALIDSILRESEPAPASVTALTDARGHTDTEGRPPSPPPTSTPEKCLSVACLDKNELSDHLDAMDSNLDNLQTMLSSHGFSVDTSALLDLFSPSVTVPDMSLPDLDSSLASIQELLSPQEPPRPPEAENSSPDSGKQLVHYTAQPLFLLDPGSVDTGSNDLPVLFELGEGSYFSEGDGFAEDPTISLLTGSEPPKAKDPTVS
Chain of ELF4 (Q99607 whole entry): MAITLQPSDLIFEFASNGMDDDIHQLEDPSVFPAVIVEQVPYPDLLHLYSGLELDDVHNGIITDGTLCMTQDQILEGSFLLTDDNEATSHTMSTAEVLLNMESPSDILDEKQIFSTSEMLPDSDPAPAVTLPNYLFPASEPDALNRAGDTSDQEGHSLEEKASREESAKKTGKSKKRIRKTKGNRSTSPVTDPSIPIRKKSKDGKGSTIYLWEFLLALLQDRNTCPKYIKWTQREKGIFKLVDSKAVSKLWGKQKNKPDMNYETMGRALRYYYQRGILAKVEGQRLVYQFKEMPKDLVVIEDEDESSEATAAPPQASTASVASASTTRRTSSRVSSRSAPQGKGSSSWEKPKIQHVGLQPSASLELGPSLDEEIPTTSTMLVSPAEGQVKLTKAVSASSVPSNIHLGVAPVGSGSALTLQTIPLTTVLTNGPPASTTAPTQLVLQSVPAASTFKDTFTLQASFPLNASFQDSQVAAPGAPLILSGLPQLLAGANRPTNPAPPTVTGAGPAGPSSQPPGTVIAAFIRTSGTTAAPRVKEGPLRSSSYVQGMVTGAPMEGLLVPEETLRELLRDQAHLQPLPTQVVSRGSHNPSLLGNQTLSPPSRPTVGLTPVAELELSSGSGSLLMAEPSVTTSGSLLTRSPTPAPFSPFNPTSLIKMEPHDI
Chain of CRX (O43186 whole entry): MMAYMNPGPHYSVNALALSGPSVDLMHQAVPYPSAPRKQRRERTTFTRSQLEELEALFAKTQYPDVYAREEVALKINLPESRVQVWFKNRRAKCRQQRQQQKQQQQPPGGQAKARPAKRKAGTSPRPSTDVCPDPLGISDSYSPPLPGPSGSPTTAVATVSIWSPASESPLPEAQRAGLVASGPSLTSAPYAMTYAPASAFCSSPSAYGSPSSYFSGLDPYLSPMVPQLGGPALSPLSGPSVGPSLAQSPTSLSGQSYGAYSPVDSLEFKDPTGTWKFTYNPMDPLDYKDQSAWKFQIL
Chain of ETV5 (P41161 whole entry): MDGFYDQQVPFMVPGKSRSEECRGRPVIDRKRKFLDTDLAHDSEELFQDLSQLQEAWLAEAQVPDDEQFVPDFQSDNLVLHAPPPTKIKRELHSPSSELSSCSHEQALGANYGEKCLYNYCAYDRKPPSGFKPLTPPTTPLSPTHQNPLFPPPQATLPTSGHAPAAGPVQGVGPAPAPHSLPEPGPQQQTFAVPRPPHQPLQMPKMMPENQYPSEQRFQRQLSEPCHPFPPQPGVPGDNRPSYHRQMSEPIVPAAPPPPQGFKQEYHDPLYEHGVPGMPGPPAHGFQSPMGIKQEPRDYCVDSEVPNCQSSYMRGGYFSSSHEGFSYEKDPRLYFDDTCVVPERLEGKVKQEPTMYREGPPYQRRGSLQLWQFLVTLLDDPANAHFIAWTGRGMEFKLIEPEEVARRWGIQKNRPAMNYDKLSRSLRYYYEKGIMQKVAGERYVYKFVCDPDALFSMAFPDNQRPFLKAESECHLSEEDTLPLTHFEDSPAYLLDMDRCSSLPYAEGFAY
Chain of ETV1 (P50549 whole entry): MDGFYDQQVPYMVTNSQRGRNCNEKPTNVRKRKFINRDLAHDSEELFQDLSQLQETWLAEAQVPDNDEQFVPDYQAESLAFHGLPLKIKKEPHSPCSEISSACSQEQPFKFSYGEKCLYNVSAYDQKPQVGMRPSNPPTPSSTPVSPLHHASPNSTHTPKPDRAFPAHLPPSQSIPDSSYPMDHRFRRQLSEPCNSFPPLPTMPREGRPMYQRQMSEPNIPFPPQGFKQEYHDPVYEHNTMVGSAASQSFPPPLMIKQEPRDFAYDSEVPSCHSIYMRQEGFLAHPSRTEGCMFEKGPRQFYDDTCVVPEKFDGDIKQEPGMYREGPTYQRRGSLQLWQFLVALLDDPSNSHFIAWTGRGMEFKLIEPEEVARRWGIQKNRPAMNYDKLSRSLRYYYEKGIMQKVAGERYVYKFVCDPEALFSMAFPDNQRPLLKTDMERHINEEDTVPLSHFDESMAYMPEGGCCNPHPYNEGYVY

Consider CTTAGA, for which the binding signal with FEV was 1.15 fold enrichment (6-mer frequency, TF over GST control); with ETV5, 1.06 fold enrichment (6-mer frequency, TF over GST control); with HSF1, 1.53 fold enrichment (6-mer frequency, TF over GST control); with SPIC, 1.27 fold enrichment (6-mer frequency, TF over GST control); with ELF4, 1.09 fold enrichment (6-mer frequency, TF over GST control); with ELK4 it was 1.24 fold enrichment (6-mer frequency, TF over GST control). Moreover, the binding signal is 1.15 fold enrichment (6-mer frequency, TF over GST control) in the assay with ETV2; 1.07 fold enrichment (6-mer frequency, TF over GST control) with ELF3; 1.69 fold enrichment (6-mer frequency, TF over GST control) in the assay with CRX; 1.14 fold enrichment (6-mer frequency, TF over GST control) in the assay with ETV1; 1.18 fold enrichment (6-mer frequency, TF over GST control) with ERF; 1.17 fold enrichment (6-mer frequency, TF over GST control) in the assay with ETV3L. Further, the binding signal was 1.06 fold enrichment (6-mer frequency, TF over GST control) with ETS2; 1.16 fold enrichment (6-mer frequency, TF over GST control) in the assay with SPDEF; 1.07 fold enrichment (6-mer frequency, TF over GST control) with ETV7; 1.04 fold enrichment (6-mer frequency, TF over GST control) with ELF5; 1.07 fold enrichment (6-mer frequency, TF over GST control) in the assay with ETV3; 1.11 fold enrichment (6-mer frequency, TF over GST control) with ETV6.
